Screening data as filed in PubChem BioAssay.
TDP1 cell noCPT – qHTS for Inhibitors of human tyrosyl-DNA phosphodiesterase 1 (TDP1): qHTS in cells in absence of CPT | Potency, µM (highest dose often 46.2 µM), for the others: at the highest dose activity change, negative = growth inhibition, hits mostly inhibitors | hit rate 15% among 420,000 | DT40 Tdp1-/- hTDP1 cells, no CPT, ATP luminescence, 48 h | AID 686978, 2013; further: nearly all actives have a fitted effect of over 55% in size
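Cells were dispensed at 400 per well, compounds added by pin tool, plates incubated ≥48 hr at 37 °C, then CellTiter-Glo added for 30 min at room temperature before luminescence reading. Line: DT40 Tdp1-/- complemented with hTDP1; camptothecin omitted.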
RORg inh – ROR gamma (mouse) transcription inhibition; P51450; Drosophila S2 Gal4-RORgamma UAS-luciferase reporter, 20 h; Potency, µM (titrated, usually from 53.6 µM), for the others: at the highest dose activity change, negative = inhibition, hits mostly inhibitors; hit rate 5.4% among 310,000; AID 2551; further: nearly all actives have a fitted effect of over 60% in size
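Using a luciferase readout, inhibitors were identified by reduced reporter activity in Drosophila cells coexpressing a copper-inducible Gal4–ROR gamma fusion and UAS-driven Photinus luciferase, incubated 20 hr after 700 uM copper sulfate.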
TDP1 block – inhibitors of human tyrosyl-DNA phosphodiesterase TDP1. Q9NUW8. recombinant TDP1, AlphaScreen DNA substrate cleavage. Potency, µM (doses to about 130 µM), for the others: top-dose activity change, negative = inhibition, hits mostly inhibitors. hit rate 0.28% among 350,000; further: nearly all actives have a fitted effect of over 40% in size
Target sequence (Q9NUW8 whole entry, looked up): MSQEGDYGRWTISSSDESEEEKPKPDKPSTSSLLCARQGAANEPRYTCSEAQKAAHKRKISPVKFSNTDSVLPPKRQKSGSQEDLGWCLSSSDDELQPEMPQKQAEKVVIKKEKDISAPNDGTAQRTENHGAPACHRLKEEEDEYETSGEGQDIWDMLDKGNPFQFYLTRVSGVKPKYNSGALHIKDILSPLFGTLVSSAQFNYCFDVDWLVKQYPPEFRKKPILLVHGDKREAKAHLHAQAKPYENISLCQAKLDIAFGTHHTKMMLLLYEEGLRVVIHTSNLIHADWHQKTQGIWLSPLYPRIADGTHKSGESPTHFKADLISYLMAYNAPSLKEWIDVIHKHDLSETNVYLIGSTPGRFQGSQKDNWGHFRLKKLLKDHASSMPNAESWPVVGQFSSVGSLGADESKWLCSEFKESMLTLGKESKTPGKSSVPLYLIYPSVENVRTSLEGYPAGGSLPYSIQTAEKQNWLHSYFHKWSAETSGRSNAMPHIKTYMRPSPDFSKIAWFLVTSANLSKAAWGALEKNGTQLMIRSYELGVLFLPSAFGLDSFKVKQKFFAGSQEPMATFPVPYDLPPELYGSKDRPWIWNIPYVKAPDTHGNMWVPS
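Compounds were preincubated with Tdp1 (1 nM final) for 15 min at room temperature before substrate (15 nM final) started a 5 min reaction; beads (10 ug/ml final) were then added for 10 min before AlphaScreen detection.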
DT40 TDP1 CPT – growth inhibition of DT40 Tdp1-/-;hTDP1 cells with camptothecin (screen for TDP1 inhibitors). Potency, µM (titrated, usually from 46.2 µM), for the others: top-dose activity change, negative = growth inhibition, most hits filed as inhibitors. hit rate 12% among 420,000. AID 686979. chicken DT40 Tdp1-/-;hTDP1 cells + 20 nM CPT, ATP luminescence, 48 h; further: nearly all actives have a fitted effect of over 55% in size
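Chicken DT40 Tdp1-/- cells complemented with human TDP1, 400 cells/well, exposed to compounds plus 20 nM camptothecin for at least 48 h at 37 C; viability read as ATP content by CellTiter-Glo luminescence.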
Gal4-VP16 FLuc – inhibits Gal4-VP16 luciferase reporter, ROR gamma counter-screen; AID 2546; Potency, µM (highest dose often 53.6 µM), without a hit: at the highest dose activity, negative = inhibition, most hits filed as inhibitors; hit rate 3.5% among 310,000; Drosophila S2 Gal4-VP16 UAS-luciferase, luminescence, 20 h;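 further: Gal4-VP16 expression switched on by copper sulfate through the metallothionein promoter; nearly all actives have a fitted effect of over 50% in size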
* hit, by the source's call; ? = inconclusive; / = no result shown; [ ] = another dose, or the depositor's remark. Rows were chosen to be rich in hits. Some 19% of all compounds tested hit in one or more screens of this group. The call rests on the fitted dose curve; in most records, active means well fitted curve in the direction sought with a large enough effect; inconclusive means small, poorly fitted or top-dose-only effect, or another doubt; inactive means no such curve, though single readings can be large; an effect the other way counts as inactive or inconclusive. On the % scale 0 is the no-effect control and ±100 the full control effect; potency means the concentration at half of the fitted maximal effect.

SMILES | TDP1 cell noCPT | RORg inh | TDP1 block | DT40 TDP1 CPT | Gal4-VP16 FLuc
O=[N+]([O-])c1nn(-c2ccc3c(c2)OCCO3)n(O)c1=NCc1ccccc1Cl | ? | -15.6% | 1.9% | -28.1% | 0.1%
COc1ccc(Nc2nnc(SCC(=O)NC(=O)Nc3ccc4c(c3)OCCO4)s2)cc1 | 16.4µM* | 3.4% | -5.5% | ? | 2.8%
COc1ccc(C(=O)N/C(=C\c2ccco2)C(=O)NCc2ccco2)cc1 | 14.6% | -6.8% | 1.1% | -9.2% | -2.2%
Cc1ccccc1-c1nc2cc(Cl)ccc2o1 | 1.4% | -0.7% | -1.0% | -14.8% | 11.4%
COc1ccc(S(=O)(=O)N2CCOCC2)cc1NC(=O)c1ccc(Cl)cc1 | ? | / | / | -10.2% | /
OCCN1CCN(CCCN2c3ccccc3C=Cc3ccccc32)CC1 | 5.96µM* | ? | 13.4% | 8.41µM* | -13.4%
[N-]=[N+]=NC[C@H](Cc1ccccc1)N1CC[C@@H](NC(=O)OCc2ccccc2)CCC1=O | 16.4µM* | 27.7% | / | ? | 7.1%
CSCCC(=O)N(C)CC1CCCN(CCc2cccc(C(F)(F)F)c2)C1 (stereo not given) | -15.3% | 0.4% | / | -8.2% | 9.7%
CC(C)Oc1ccccc1/C=N/NC(=O)c1ccccc1Cl | 12.3% | ? | / | -2.0% | 1.9%
CC(C)C[C@@H](CN1CCC[C@H]1CN1C(=O)C(=O)NC[C@@H]1Cc1ccccc1)N1C[C@H](Cc2ccccc2)N(CC2CCCCCC2)C(=O)C1=O | ? | / | / | 18.4µM* | /
CCOc1ccc2oc(=O)cc(CN3CCN(c4ccccc4)CC3)c2c1 | ? | / | 0.0% | ? | /
COc1cc(/C=N/NS(=O)(=O)c2ccc(C)cc2)ccc1OCc1cccc(C(=O)O)c1 | -4.8% | ? | 2.4% | -5.5% | -10.5%
COCCn1c(C)cc(C(=O)CSc2nc(C)nc3sc4c(c23)CCC4)c1C | 20.6µM* | / | / | 16.4µM* | /
O=C(NNc1ccccc1)C(=O)NNS(=O)(=O)c1ccc([N+](=O)[O-])cc1 | 4.9% | 3.1% | 3.5% | 2.2% | 16.3%
COc1ccccc1CN1CCOc2ccc(C(C)(O)CN(C)C)cc2C1 (stereo not given) | 1.9% | / | / | 0.4% | /
COc1ccc(/C(C)=N/NC(=O)CNC(=O)/C=C\c2ccco2)cc1 | 9.2µM* | 11.6% | -13.5% | 13µM* | -12.4%
CCc1nc2c(OCCc3cccc(OC)c3)cccn2c1N(C)C(=O)c1cccs1 | ? | / | / | 20.6µM* | /
COc1ccc(CCNC(=O)c2ccc(-c3ccc([N+](=O)[O-])cc3)o2)cc1OC | ? | ? | 0.0% | 18.4µM* | -2.7%
COc1ccc(NC(=O)C2(C)Cc3c(-c4ccccc4)ccnc3O2)cn1 (stereo not given) | 6.51µM* | / | / | 5.8µM* | /
C=CC[C@H]1CC(Cc2ccccc2)=C[C@H](CC=C)N1 | 18.4µM* | -24.7% | 4.3% | 16.4µM* | 3.7%
CCCCN1C(=O)C(O)=C(C(C)=O)C1c1ccccc1 (stereo not given) | -25.3% | 11.5% | -3.6% | -3.7% | 8.1%
CCOc1ccc2nc(N3CCCC(C(=O)NCCc4ccc(C)cc4)C3)sc2c1 (stereo not given) | 14.6µM* | / | -4.9% | 11.6µM* | /
CN(C)[C@@H]1C(=O)C(C(=O)NCN2CCCC2)=C(O)[C@@]2(O)C(=O)C3=C(O)c4c(O)cccc4[C@@](C)(O)C3CC12 (stereo not given in full) | / | -15.4% | 0.708µM* | / | 2.7%
O=C(NC1CCCCCC1)c1ccc(CS(=O)c2ccc(Br)cc2)o1 (stereo not given) | ? | / | 2.3% | ? | /
Cc1ccc(C(=O)N2CCCC(N3CCN(c4cccc(C(F)(F)F)c4)CC3)C2)s1 (stereo not given) | 6.51µM* | ? | 4.0% | 1.3µM* | -3.8%
SMILES | TDP1 cell noCPT | RORg inh | TDP1 block | DT40 TDP1 CPT | Gal4-VP16 FLuc
COc1ccc(/C=N/NC(=O)c2cccc(NC(=O)c3ccc(F)cc3)c2)c(C(=O)O)c1OC | -21.7% | 14.2% | 50.1µM* | -17.6% | -10.4%
O=C(c1cc(COc2cccc3cnccc23)on1)N1CCCC(CCCO)C1 (stereo not given) | 0.651µM* | ? | 1.3% | 1.16µM* | 2.82µM*
Cn1cnnc1SCC(=O)Nc1ccc2nc(SCc3cccc4ccccc34)sc2c1 | ? | ? | 5.1% | 23.1µM* | -0.4%
COC(=O)COc1ccc2oc(=O)cc(-c3cc4cccc(OC)c4o3)c2c1 | 1.3% | -1.0% | 44.7µM* | -23.9% | -5.9%
Cc1ccc(NC(=O)CN2CCCN(Cc3ccccc3Cl)S2(=O)=O)c(C)c1 | ? | / | 2.8% | ? | /
COc1ccc(/C=C(/C#N)C(=O)Nc2cccc([N+](=O)[O-])c2)cc1C(=O)O | -18.6% | 37.8% | -1.2% | -1.5% | -7.7%
CCOc1ccccc1OCCC(=O)OCC(=O)Nc1c(C)nn(-c2ccccc2)c1C | -9.7% | / | -9.0%[0.505 µM] | -12.4% | /
NC(=O)c1c(NC(=O)C2CCCO2)sc2c1CCC2 (stereo not given) | -6.2% | 18.4% | 5.3% | -0.1% | 4.5%
CN(Cc1ccc(Cl)c(Cl)c1)C(=O)CN1C(=O)NC2(CCCC2)C1=O | -2.4% | / | -0.3% | -21.6% | /
COc1ccc(OCc2cc(=O)c3ccc4c(c3o2)C=CC(C)(C)O4)cc1OC | ? | / | 7.3% | 16.4µM* | /
COc1ccc(C2CC(O)(c3ccccc3)Oc3c(C)ccc(C)c32)cc1 (stereo not given) | ? | ? | 9.7% | ? | 12.6µM*
S=C1NC[C@H](CC2CCCCC2)N1CCCCC1CCCCC1 | ? | 1.12µM* | 5.0% | 16.4µM* | 3.16µM*
C=CCN1C(=O)CN=C1Nc1cc(C)cc(C)c1 | -7.0% | -6.6% | 5.1% | -14.9% | -0.5%
Cn1c(=O)c2ccccc2n(CC(=O)NCCC2=CCCCC2)c1=O | -26.7% | 5.6% | 2.0% | -25.4% | 2.5%
COc1ccc([C@H]2C[C@@H](n3cc(C4CC4)nn3)[C@H](O)CN2CC2CCCCC2)cc1 | 20.6µM* | / | / | ? | /
O=C(NCc1cccs1)C1CCN(S(=O)(=O)c2cccc([N+](=O)[O-])c2)CC1 | -11.3% | 24.1% | / | 5.3% | 3.7%
COc1ccccc1N1CCN(C(=O)CSc2nc3ccccc3nc2N2CCC(C)CC2)CC1 | 23.1µM* | -11.2% | -2.4% | 20.6µM* | -4.2%
CCOc1ccc(-c2cn3c(n2)sc2cc(C(=O)NCCCN(CC)CC)ccc23)cc1 | 0.82µM* | / | 1.3% | 0.731µM* | /
COc1ccc(/C=C2\SC(=S)N(CCC(=O)NCCCN3CCOCC3)C2=O)cc1 | ? | 8.7% | / | -15.8% | 19.0%
Cc1ccccc1Cn1c(=N)n(CC(=O)c2ccc([N+](=O)[O-])cc2)c2ccccc21 | 5.17µM* | -21.1% | 4.5% | 4.11µM* | -1.8%
O=[N+]([O-])c1ccc(-c2ccc(/C=N/c3c(-c4ccco4)nc4ccccn34)o2)c(Cl)c1 | / | -11.2% | 4.2% | / | 20.4%
CC(C)C(=O)Nc1cccc(NC(=S)NC(=O)c2ccccc2Cl)c1 | 18.4µM* | -19.0% | 2.0% | ? | 0.7%
CN1CCN(C(=O)CCN2C(=O)/C(=C/c3ccc(F)cc3)SC2=S)CC1 | 18.4µM* | -28.1% | / | ? | -1.9%
Nc1nc(SCC(=O)Nc2ccccc2)[nH]c(=O)c1NC(=O)c1cccs1 | 1.0% | -1.0% | 1.3% | 21.3% | 7.0%
Nc1nonc1-c1nc2ccccc2n1CC(=O)N1CCN(c2ccc(F)cc2)CC1 | 12.6µM* | 5.2% | 9.1% | ? | 9.6%
